Our source for the growth values is PubChem BioAssay (NCI).

Several values for one entry are separate records, joined by “and”; a condition that tells them apart may be missing. Equal entries are not always repeated. The panel holds about 83,000 compounds, 20% with a hit somewhere; the sample as a whole holds those more often.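 In brief: 96-well plates, 48 h treatment, single concentration, percent growth endpoint.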 Activity calls are given as the source filed them. Rule for the calls: active = growth percent below 10; inactive = the rest.

In the experiment the test system is HL-60(TB) leukemia. As to the kind of experiment: NCI-60 one-dose screen, 48 h (100 = growth as untreated, 0 = no growth, -100 = all killed). Particulars: 10 µM unless noted.
As for `O=C(O)c1ccccc1Cc1ccc(F)c2ccccc12`, the growth is 98.1% (inactive) and 91.1% (inactive).

In the case of `CN(C)c1ccc(C(Cc2ccc3ccccc3n2)Cc2ccc3ccccc3n2)cc1`, the growth was 16% (inactive) and 73.5% (inactive).

For `COC(=O)/C=C/C(=O)NC(N)=O`, the growth is 97.4% (inactive).

Regarding `O=C(/C=C/c1cccc(O)c1)c1cccc(-n2cc(-c3ccccc3)[nH]c2=O)c1`, the growth was 42.1% (inactive).

Take `O=C(c1ccc(Cl)cc1)C(NCCO)c1ccc(Cl)cc1` (stereo not given): the growth was 86.9% (inactive) and 116% (inactive).

With `COc1ccc(C2NC(=O)C(C#N)c3c2sc2c(F)cccc32)cc1` (stereo not given), the growth was 10.5% (inactive).

Turning to `O=C(/C=C/c1ccco1)Nc1ncc(Cc2cccc(C(F)(F)F)c2)s1`, the growth was -53.6% (active).

Consider `Cc1ccc(N)c(S(=O)(=O)O)c1`, for which the growth is 74.5% (inactive).

As for `O=C(Nc1nc2ccccc2s1)c1ccc(F)cc1`, the growth was 111% (inactive).

With `C[N+](C)(C)c1ncnc2nc[nH]c12`, the growth is 91.8% (inactive).

Take `Cc1c(C(=O)/C=C/c2csc3ccccc23)[n+](=O)c2ccccc2n1[O-]`: the growth is 67.7% (inactive).

Take `COc1ccc(-c2csc(N(C(=O)N3CCN(c4cc5c(cc4F)c(=O)c(C(=O)O)cn5C4CC4)CC3)c3ccccc3)n2)cc1`: the growth was -29.6% (active).

As to `O=c1c2cc(F)ccc2sc2c(NCCN3CCCCC3)nc3ccccc3c12`, the growth is 57% (inactive).

Turning to `O=C(Nc1ccc(Oc2cccc(Cl)c2)c(Cl)c1)c1cnccn1`, the growth is 1.5% (active).

As for `C#CCN(C)Cc1ccccc1`, the growth is 101% (inactive) and 96.4% (inactive).

Take `O=C(Nc1cccc(-n2ccc3c(NC(=O)c4ccccc4)nccc32)c1)c1ccc(Cl)c(C(F)(F)F)c1`: the growth is -32.3% (active) and 56.6% (inactive).

As to `COc1cc(C2CC(c3ccc(Cl)cc3)=NN2c2ccc(Cl)cc2)cc(OC)c1OC` (stereo not given), the growth was 97.9% (inactive).

`CCOC(=O)C(=Cc1ccc(Br)cc1)C(=O)OCC`: the growth is -41.8% (active).

On to `O=C1C(Cl)=C(Nc2ccc(O)cc2)C(=O)N1Cc1ccc(Cl)cc1`, for which the growth was 32.8% (inactive).

`Cc1ccc(S(=O)(=O)n2ccnc2)cc1`: the growth was 124% (inactive).

As for `Cc1ccc(/C=C2\CN(C(=O)OC(C)(C)C)C/C(=C\c3ccc(C)cc3)C2=O)cc1`, the growth is 41.9% (inactive).

For the compound `CCN1Cc2c(/C=C/c3ccccc3)nc3ccc(OC)cc3c2N(c2cccc(Cl)c2)C1`, the growth was 23.6% (inactive).

In the case of `CCOCC(O)(c1ccc(Cl)cc1)c1ccc(Cl)cc1`, the growth is 106% (inactive).

Turning to `COc1ccc([C@H]2[C@@H](F)C(=O)N2c2cc(OC)c(OC)c(OC)c2)cc1F`, the growth was -14.7% (active).

Consider `C/C(Nc1ccc(Cl)c(Cl)c1)=C1\CCOC1=O`, for which the growth was 96.6% (inactive).

With `COc1ccc(OC)c(-c2nc(SCC(=O)c3ccc(C#N)cc3)[nH]c(=O)c2C#N)c1`, the growth is 106% (inactive).

As for `O=C(OCc1ccc2c(Br)cc(Br)c(O)c2n1)c1cc2ccccc2[nH]1`, the growth is -46.1% (active).

On to `O=C1C=CC[C@H](/C=C/c2ccccc2)O1`, for which the growth is 13.5% (inactive) and -34.5% (active).

In the case of `COc1ccc(OC)c(NC=O)c1`, the growth is 62.2% (inactive).

`COc1cc(/C=N/Nc2nc3c([nH]2)c(=O)n(C)c(=O)n3C)ccc1O`: the growth was 90.7% (inactive) and 103% (inactive).

As to `CC(=O)OC1C=CC(OC(C)=O)O1` (stereo not given), the growth was 102% (inactive).

Regarding `Cc1cc(N2CCCC2)nc(N(CCNc2ccnc3cc(Cl)ccc23)Cc2ccco2)n1`, the growth is -52.8% (active).

Turning to `C=C1C(=O)O[C@H]2[C@H]1CC/C(COC(=O)NCc1c[nH]c3ccc(OC)cc13)=C\CC[C@@]1(C)O[C@@H]21`, the growth was -35.8% (active).

Take `O=[N+]([O-])c1ccc(N/N=C\c2cc(Br)ccc2O)nc1`: the growth was 11.7% (inactive) and -8.74% (active).

As for `O=C1C2=C(CCN(Cc3ccccc3)C2)N2CCN=C2N1Cc1ccc(F)cc1F`, the growth is 27.8% (inactive).

For the compound `N[C@H]1CN(C(=O)c2cc3cc(Br)c(F)c(F)c3[nH]2)C[C@@H]1O`, the growth is 98.5% (inactive).

As to `COc1ccc(-c2nc3sccn3c2/C=C/C(=O)c2ccc3c(c2)OCO3)cc1`, the growth is 79.6% (inactive).

`CCN(CC)c1ccc2c(c1)Oc1nc(N)c(C#N)c(N)c1C2Sc1ccc(OC)cc1` (stereo not given): the growth is -16.6% (active).

As for `O=c1oc2c(cnc3ccccc32)cc1-c1ccsc1`, the growth was 96.7% (inactive).

Regarding `O=C(Nc1ccc(N2CCNCC2)cc1)c1[nH]ncc1Nc1cc(C2CC2)ncn1`, the growth is 67.9% (inactive).
